This note sets out measurements from PubChem BioAssay AID1434 (Sanford-Burnham Center for Chemical Genomics, 2008).

The target of the experiment is Runt-related transcription factor 1 (Homo sapiens) + Core-binding factor subunit beta (Homo sapiens) (UniProt Q01196+Q13951). In words: inhibitors of RUNX1 Runt–CBFb-SMMHC binding, primary screen, biochemical, FRET, Cerulean-Runt, Venus-CBFb-SMMHC, uHTS (AID 1434).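 Note: 0% = DMSO wells and 100% = wells with excess untagged CBFb-SMMHC; inhibitors lower the FRET ratio by blocking Runt binding to CBFb-SMMHC.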 The conditions noted are these: Cerulean-Runt/Venus-CBFb-SMMHC FRET ratio 530/480, 1 h, at 20 µM, stronger effect = higher value.

Structures are written as SMILES. Screen size: about 220,000 compounds; about 1,600 (0.73%) were called active.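 Rule for the calls: active = mean inhibition across duplicate retests at 20 µM reaching about 50% (limit read from the data); inactive = the rest, inconclusive results apart.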 What follows is part of a selection rich in actives, with near analogues and random picks from the rest.

Sequence of Runt-related transcription factor 1 (Homo sapiens) + Core-binding factor subunit beta (Homo sapiens) (Q01196 whole entry, looked up): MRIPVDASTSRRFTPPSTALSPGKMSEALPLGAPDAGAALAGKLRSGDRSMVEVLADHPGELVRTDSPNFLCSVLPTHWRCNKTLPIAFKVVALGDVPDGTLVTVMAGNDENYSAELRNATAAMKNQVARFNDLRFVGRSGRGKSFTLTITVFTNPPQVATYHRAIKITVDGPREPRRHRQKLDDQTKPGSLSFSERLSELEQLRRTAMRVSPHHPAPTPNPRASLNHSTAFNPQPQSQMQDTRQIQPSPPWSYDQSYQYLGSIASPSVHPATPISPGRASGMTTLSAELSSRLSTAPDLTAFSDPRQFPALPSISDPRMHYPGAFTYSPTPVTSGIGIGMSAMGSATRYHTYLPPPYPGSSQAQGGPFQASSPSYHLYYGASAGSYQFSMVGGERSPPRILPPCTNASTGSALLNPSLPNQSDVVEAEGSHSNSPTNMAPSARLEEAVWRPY
Sequence of Runt-related transcription factor 1 (Homo sapiens) + Core-binding factor subunit beta (Homo sapiens) (Q13951 whole entry, looked up): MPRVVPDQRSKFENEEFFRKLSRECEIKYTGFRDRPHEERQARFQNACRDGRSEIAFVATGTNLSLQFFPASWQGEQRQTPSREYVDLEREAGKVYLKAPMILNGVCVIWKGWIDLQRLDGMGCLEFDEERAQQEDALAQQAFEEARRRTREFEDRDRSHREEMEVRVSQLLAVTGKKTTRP

For `CC(C)(C)C(=O)Nc1c(Br)c(C2CC2)nn1-c1ccccc1`, the inhibition is 2.4% (inactive).

As to `Cn1nnc(NC(=S)NC(=O)c2ccccc2)n1`, the inhibition is -0.2% (inactive).

In the case of `COc1ccc(CCNC(=O)CCn2c(=O)c3ccccc3n(CC(=O)NCC3CCCO3)c2=O)cc1OC` (configuration not stated), the inhibition was -0.3% (inactive).

For the compound `N#Cc1c(C(F)(F)F)cc(-c2cccs2)nc1N1CCCCC1`, the inhibition was 82.5% (active). In addition, the inhibition (retest duplicate average) is 79.2%.

Turning to `CCc1ccc(C(=O)OCC(=O)NCC(F)(F)F)cc1`, the inhibition was -1.7% (inactive).

`O=c1c(Cl)c(NCc2ccc(F)cc2Cl)cnn1C12CC3CC(CC(C3)C1)C2`: the inhibition was 3.5% (inactive).

Consider `Cc1ccc(Cn2c(C)nc3c(c2=O)c2nc4ccccc4nc2n3Cc2ccco2)cc1`, for which the inhibition was 46.8% (inactive).

Turning to `CN(C)C(=O)c1nc2ccc(Cl)cn2c1CN1CCN(c2ncccn2)CC1`, the inhibition is 0.6% (inactive).

As to `Cc1ccc(Nc2nc(N)nc(CN3CCN(Cc4ccccc4)CC3)n2)cc1Cl`, the inhibition is 1.7% (inactive).

In the case of `Cc1cc(C#N)c(SCC(N)=O)nc1-c1ccc(F)cc1`, the inhibition was 14.7% (inactive).

For the compound `COc1ccc(-c2nn(C)c(=O)c3ccccc23)cc1CNC(=O)C1CCCCC1`, the inhibition is -3.9% (inactive).

For the compound `Cc1ccc2c(CSc3nncs3)cc(=O)oc2c1`, the inhibition is -1% (inactive).

On to `COc1cccc(NC(=O)CN(C)C(=O)/C=C/c2cc(OC)ccc2OC)c1`, for which the inhibition was -3.2% (inactive).

As to `Cc1cc(C)c(C#N)c(N2CCC(C(N)=O)CC2)n1`, the inhibition was 3% (inactive).

As to `COc1ccc(C(C(=O)NC2CCCCC2)N(C(=O)CCl)c2ccccc2Cl)cc1` (configuration not stated), the inhibition was -1.2% (inactive).

Consider `CN(C)c1ccnc2sc(C(=O)c3ccccc3)c(N)c12`, for which the inhibition was 39.2% (inactive).

In the case of `COCCCNC(=S)NCCNc1nc2cc(C)c(C)cc2cc1C#N`, the inhibition was 88.8% (active). For the same compound, the inhibition (retest duplicate average) amounted to 125%.

`Cc1ccc(C(=O)OC(C)CN2CCOCC2)cc1` (configuration not stated): the inhibition was -0.1% (inactive).

Turning to `CCOC(=O)CNC(=O)CSc1nnc(COc2ccc(Cl)cc2)n1CC`, the inhibition is 2.7% (inactive).

Turning to `Cc1cc(C)cc(NC(=O)NC2CCN(CC(=O)Nc3cccc(Cl)c3C)CC2)c1`, the inhibition was 0.9% (inactive).

For the compound `CC(C)C1Nc2c(C(=O)O)cccc2C(Nc2ccccc2C(=O)O)C1(C)C` (configuration not stated), the inhibition is -10% (inactive).

For the compound `O=c1c(-c2ccccc2)coc2cc(O)ccc12`, the inhibition was -4.05% (inactive).

Turning to `Cc1ccc(C2Nc3ccccc3C(=O)N2CCN2CCNC2=O)cc1` (configuration not stated), the inhibition was 2.4% (inactive).

`CCCc1cc(=O)oc2c(C)c(O)c(CN3CCCCC3)cc12`: the inhibition is 70.4% (active). The inhibition (retest duplicate average) was 121%.

As for `FC(F)(F)c1ccc(-n2cn[nH]c2=S)cc1`, the inhibition is 3.3% (inactive).

On to `Cc1ccnc(Nc2nc3ccccc3s2)n1`, for which the inhibition is -5.4% (inactive).

Turning to `CC(C)NC(=O)C(=O)NCCCOC(C)C`, the inhibition was -0.3% (inactive).

Regarding `O=c1[nH]c2ccccc2n2c(-c3ccccc3)nnc12`, the inhibition was 67.5% (active). Also, for the setting “retest duplicate average”, the inhibition came to 61.3%.

`Cc1cc(=O)[nH]c(N/N=C/c2ccc3c(c2)OCCO3)n1`: the inhibition is -9.8% (inactive).

On to `Nc1cccc(-c2cc(-c3ccccc3)nc(-c3cccc(N)c3)n2)c1`, for which the inhibition was 1.4% (inactive).

Take `COCC(C)OC(=O)c1c(N)n(CCCN2CCOCC2)c2nc3ccccc3nc12` (configuration not stated): the inhibition is 109% (active). Besides, for the setting “retest duplicate average”, the inhibition came to 129%.

As for `COc1ccccc1N1N=C(c2cccs2)CC1c1ccccc1` (configuration not stated), the inhibition was 48% (inactive).

For `COCc1[nH]nc2c1C(C1C=CCCC1)C(C#N)=C(N)O2` (configuration not stated), the inhibition is 3.6% (inactive).

Consider `CCc1ccc(C2C(C#N)=C(N)N(N(C)C)C3=C2C(=O)CCC3)s1` (configuration not stated), for which the inhibition is -11.9% (inactive).

On to `NC(=O)Nc1ccccc1C(=O)NCCc1ccccc1`, for which the inhibition was 2.1% (inactive).

In the case of `COc1ccc(NC(=O)C(Br)C(C)C)cc1` (configuration not stated), the inhibition was 2.9% (inactive).

Turning to `Nc1[nH][nH]c(=O)c1N=Nc1ccc2c(c1)OCO2`, the inhibition was -0.1% (inactive).

As for `CSc1nc(N)c(C#N)c(-c2ccccc2Cl)c1C#N`, the inhibition was 2% (inactive).

On to `c1ccc(-n2nnnc2-c2cccnc2)cc1`, for which the inhibition was -4.7% (inactive).

Turning to `COc1ccc2oc(=O)c(C(=O)N3CCCC3)cc2c1`, the inhibition was 3.9% (inactive).

As for `Cc1ccc(S(=O)(=O)c2c(N)n(C)c3nc4ccccc4nc23)cc1`, the inhibition is 22% (inactive).

Regarding `CCOC(=O)c1c(NC(=S)Nc2ccccc2C)sc2c1CCC2`, the inhibition is 4% (inactive).

In the case of `Cc1nc(C(=O)Nc2ccc(Cl)cc2)sc1C1(C)CC(c2ccccc2)=NO1` (configuration not stated), the inhibition is -2.6% (inactive).

For `CC(=O)Oc1ccc2c(C)c(CC(C)O)c(=O)oc2c1` (configuration not stated), the inhibition was 119% (active). Further, the inhibition (retest duplicate average) was found to be 116%.

`CSc1nnc(-c2ccncc2)n1CCCN1CCCC1=O`: the inhibition is 5.9% (inactive).

On to `CCOC(=O)C1CCN(CCC(=O)Nc2cccc(C)c2)CC1`, for which the inhibition is 0.1% (inactive).

In the case of `CCCCc1ccc(NC(=S)N2CCCC(CO)C2)cc1` (configuration not stated), the inhibition was -1.7% (inactive).

For `Cc1cc(Cl)ccc1NNC(=O)c1snnc1C`, the inhibition was -2.5% (inactive).

`Cc1ccc(C(=O)O)cc1NC(=O)c1ccc(Cn2nc(C)c(Cl)c2C)o1`: the inhibition was -2.9% (inactive).

Consider `CCCNC(=O)N1CCN(C(=O)NCCC)CC1`, for which the inhibition was 2.1% (inactive).

On to `CC(=O)Nc1cc2ccc(OC(C)=O)cc2oc1=O`, for which the inhibition is 58.6% (active). Moreover, the inhibition (retest duplicate average) stood at 119%.

Turning to `COc1ccc(S(=O)(=O)Nc2ccc3oc(C)c(C(C)=O)c3c2)cc1`, the inhibition is -0.7% (inactive).

Regarding `Cc1ccccc1NC(=S)Nc1cccc([N+](=O)[O-])c1`, the inhibition was 5.7% (inactive).

As for `C#CCNC(=O)C1=C[C@@H](c2ccccc2)[C@H](CCCO)[C@@H](OCC)O1`, the inhibition is 1.4% (inactive).

On to `O=[N+]([O-])c1ccc(N2CCNCC2)cc1NCc1cccnc1`, for which the inhibition was -3.2% (inactive).

In the case of `CCOC(=O)c1c(NC(=O)NC(C)(C)C)sc2c1CCN(C)C2`, the inhibition is 10.7% (inactive).

Take `O=c1[nH]c(CN2CCN(S(=O)(=O)c3ccc4c(c3)OCCO4)CC2)nc2sc3c(c12)CCCC3`: the inhibition was -6.3% (inactive).

Take `Cc1cc(C)c(C#N)c(SCc2[nH]nc3c2C(c2ccccc2)C(C#N)=C(N)O3)n1` (configuration not stated): the inhibition was -0.2% (inactive).

Take `COc1ccc(N2CCN(C(=O)CSc3nc4cc(OC)c(OC)cc4cc3C#N)CC2)cc1`: the inhibition was 9.4% (inactive).

Take `Cc1ccccc1NC(=O)c1nn(-c2ccc(F)c(F)c2)ccc1=O`: the inhibition was 3.1% (inactive).

As to `COc1ccc(N2C(=O)C(O)C2c2ccc(C)cc2)cc1` (configuration not stated), the inhibition was 1.6% (inactive).

Turning to `Cc1ccc(-c2nc3ccccc3[nH]c2=O)cc1`, the inhibition is 3.7% (inactive).

With `CCc1ccc(NC(=O)Nc2ccncc2)cc1`, the inhibition is -0.3% (inactive).

Turning to `COc1ccc(C2C(C#N)=C(N)Oc3cc(N)ccc32)cc1OC` (configuration not stated), the inhibition is 102% (active). In addition, the inhibition (retest duplicate average) amounted to 108%.

In the case of `O=c1c2ccccc2c(-c2ccccc2)nn1Cc1ccccc1`, the inhibition is 1.4% (inactive).

For the compound `CC(OC(=O)c1ccc(NS(=O)(=O)c2ccc3[nH]c(=O)[nH]c3c2)cc1)C(=O)Nc1cccc(Cl)c1Cl` (configuration not stated), the inhibition is -5.6% (inactive).

As to `CCOC(=O)c1c(NC(=S)Nc2ccccc2)sc2c1CCN(C)C2`, the inhibition is 159% (active). For the same compound, under “retest duplicate average”, the inhibition worked out at 140%.

`COc1ccc2oc(=O)c(C(=O)O)cc2c1`: the inhibition is 1.6% (inactive).

With `CN1OC(COC(=O)c2ccc(Cl)cc2)CC1c1ccccc1` (configuration not stated), the inhibition was 3.2% (inactive).

For `COCCCn1c(-c2cccs2)nc2nc3ccccc3nc21`, the inhibition is 87.7% (active). Moreover, the inhibition (retest duplicate average) was determined as 99.9%.

With `O=C(CCc1ccccc1)Nc1ccc(NC(=O)C2CCCCC2)nc1`, the inhibition was -1% (inactive).

For `Cc1nc2c(c(=O)n1Cc1ccco1)c1nc3ccccc3nc1n2Cc1ccccc1`, the inhibition was 51.6% (active). In addition, the inhibition (retest duplicate average) worked out at 50.7%.

Take `CCOc1ccc2nc(NCCNS(=O)(=O)c3ccccc3)c(C#N)cc2c1`: the inhibition was 34% (inactive).

With `CCCN1C2=C(C(=O)CCC2)C(c2ccc(O)c(Br)c2)C2=C1CCCC2=O`, the inhibition is 118% (active). The inhibition (retest duplicate average) came to 118%.

With `O=C(CNC(=O)OCc1ccccc1)Oc1cc2oc(=O)cc(-c3ccccc3)c2cc1Cl`, the inhibition was 78.7% (active). Besides, where the note is “retest duplicate average”, the inhibition worked out at 71.5%.

`CCCN(CC(=O)Nc1ccc(OC)c(OC)c1)CC(=O)Nc1ccc(F)c(F)c1F`: the inhibition was -1.9% (inactive).

Turning to `Cc1cc(=O)[nH]c2nnnn12`, the inhibition was -4.2% (inactive).

For `COc1ccc(/C=N/NC(=O)c2cccc(C(F)(F)F)c2)cc1`, the inhibition was 1.4% (inactive).

Turning to `CCOc1cc(NC(=O)CCl)c(OCC)cc1NC(C)=O`, the inhibition was 1.1% (inactive).

On to `O=C(NCCN1CCOCC1)c1ccc2c(c1)ncn2C1CCCC1`, for which the inhibition is 0.2% (inactive).

In the case of `COc1ccc(CCNC2=C(Cl)C(=O)N(Cc3ccccc3)C2=O)cc1OC`, the inhibition is 92.2% (active). For the same compound, where the note is “retest duplicate average”, the inhibition was determined as 70.6%.

Take `COCCCn1c(CCC(=O)O)ccc1-c1ccc(F)cc1`: the inhibition was 26.6% (inactive).

With `COc1ccc(OC)c2[nH]c(=O)c(CCNC(=O)C(=O)c3c[nH]c4ccccc34)cc12`, the inhibition was 0.3% (inactive).

As for `C=CCn1c(COc2ccccc2)nnc1SCC(=O)NCC(=O)OCC`, the inhibition was 0.8% (inactive).

Turning to `CS(=O)(=O)c1sc2nc(-c3ccccc3)cc(-c3ccccc3)c2c1N`, the inhibition was 83.9% (active). The inhibition (retest duplicate average) was 108%.

As for `O=C(c1ccc(C(F)(F)F)cc1)C1CCCN(C(=O)c2csnn2)C1` (configuration not stated), the inhibition is 5.6% (inactive).

Take `O=C(Oc1ccccc1)Oc1ccc2c(c1)oc(=O)c1ccccc12`: the inhibition was -17.7% (inactive).

`COc1c(O)ccc2c1CN1CCc3cc4c(cc3C1C2)OCO4` (configuration not stated): the inhibition was 78% (active). Further, the inhibition (retest duplicate average) amounted to 110%.

As for `CCc1ccc(NC(=O)CSc2nc3ccccc3c(=O)n2CCN2CCOCC2)cc1`, the inhibition is -3.7% (inactive).

Take `Cc1cc(C)c2nc3nc(C)cc(C)c3c(N)c2c1`: the inhibition was 60.1% (active). For the same compound, the inhibition (retest duplicate average) was 71.5%.

Take `COc1ccc(C2/C=C\CN(S(=O)(=O)c3cccs3)CC(=O)N2Cc2ccc(F)cc2)cc1` (configuration not stated): the inhibition was 2.2% (inactive).

`Cc1ccc2nc(NCCCNC(=O)c3cnccn3)c(C#N)cc2c1`: the inhibition is 32% (inactive).

As for `N#Cc1ccc(Oc2ccc(C(F)(F)F)cc2NC(=O)c2ccc(F)cc2)cc1`, the inhibition was -0.8% (inactive).

As for `COc1cccc(OCCCN2CCCCCC2)c1`, the inhibition is -44.8% (inactive).

For `CC(C)N(Cc1ccccc1)C(=O)COC(=O)c1cnccn1`, the inhibition was -2.4% (inactive).
